According to the supplement of paper PMC6555819:

How the values were obtained:
Experiment in all cases: PBM binding z-score (relative to random genomic background probes); higher = stronger binding; sequences stand for … in GC…GCGATTGACAGCGTAGAATGAAGG
[1] = test system: FXR:RXRa (NR concentration 270 nM, RXRa partner concentration 90 nM)
Summary of the method: (§1)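 Antibodies against each partner of ligand-free nuclear receptor dimers (one per run) detected binding on custom Agilent 4×180K protein-binding microarrays after 1 h incubation. The double-stranded probes had 34-nt variable regions carrying direct-repeat seeds, single-nucleotide variants, half-site ablations and random human genomic background sequences. Binding z-scores, from regression-normalized fluorescence, use the random background probes as reference.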

[2] = test system: LXRa:RXRa (NR concentration 270 nM, RXRa partner concentration 90 nM)
Summary of the method: as §1

[3] = test system: LXRa homodimer (NR concentration 270 nM)
Summary of the method: as §1

[4] = test system: LXRb:RXRa (NR concentration 270 nM, RXRa partner concentration 90 nM)
Summary of the method: as §1

[5] = test system: LXRb homodimer (NR concentration 270 nM)
Summary of the method: as §1

[6] = test system: PPARa:RXRa (NR concentration 270 nM, RXRa partner concentration 90 nM)
Summary of the method: as §1

[7] = test system: PPARg:RXRa (NR concentration 180 nM, RXRa partner concentration 90 nM)
Summary of the method: as §1

[8] = test system: PPARg:RXRa 270nM:90nM, anti-RXR (NR concentration 270 nM, RXRa partner concentration 90 nM)
Summary of the method: as §1

[9] = test system: PPARg:RXRa 30nM:10nM, anti-RXR (NR concentration 30 nM, RXRa partner concentration 10 nM)
Summary of the method: as §1

[10] = test system: PPARg:RXRa 90nM:30nM, anti-RXR (NR concentration 90 nM, RXRa partner concentration 30 nM)
Summary of the method: as §1

[11] = test system: PPARg:RXRa DBDmut IVT, anti-RXR (DBD mutation: RXRa K156A/R161A, NR concentration 270 nM, RXRa partner concentration 90 nM)
Summary of the method: as §1

[12] = test system: PPARg:RXRa IVT, anti-PPARg (NR concentration 270 nM, RXRa partner concentration 90 nM)
Summary of the method: as §1

[13] = test system: PPARg DBDmut:RXRa IVT, anti-PPARg (DBD mutation: PPARg1 K132A/R137A, NR concentration 270 nM, RXRa partner concentration 90 nM)
Summary of the method: as §1

[14] = test system: PPARg DBDmut IVT, anti-PPARg (DBD mutation: PPARg1 K132A/R137A, NR concentration 270 nM)
Summary of the method: as §1

[15] = test system: PPARg homodimer (NR concentration 180 nM)
Summary of the method: as §1

[16] = test system: PXR:RXRa (NR concentration 270 nM, RXRa partner concentration 90 nM)
Summary of the method: as §1

[17] = test system: PXR homodimer (NR concentration 270 nM)
Summary of the method: as §1

[18] = test system: RARa:RXR (NR concentration 270 nM, RXRa partner concentration 90 nM)
Summary of the method: as §1

[19] = test system: RARa homodimer (NR concentration 270 nM)
Summary of the method: as §1

[20] = test system: RARb:RXRa (NR concentration 270 nM, RXRa partner concentration 90 nM)
Summary of the method: as §1

Sequence	PBM binding z-score [1]	PBM binding z-score [2]	PBM binding z-score [3]	PBM binding z-score [4]	PBM binding z-score [5]	PBM binding z-score [6]	PBM binding z-score [7]	PBM binding z-score [8]	PBM binding z-score [9]	PBM binding z-score [10]	PBM binding z-score [11]	PBM binding z-score [12]	PBM binding z-score [13]	PBM binding z-score [14]	PBM binding z-score [15]	PBM binding z-score [16]	PBM binding z-score [17]	PBM binding z-score [18]	PBM binding z-score [19]	PBM binding z-score [20]
CGAACTAGGTCAGGGACAGTGAATCTCCGCACGC	1.19	0.726	-0.107	0.458	-0.639	3.59	5.89	4.71	2.38	4.17	7.43	7.24	1.27	0.491	0.781	0.326	-0.0952	0.867	-0.305	3.18
AACTCTAGGTAAAGATAGTTCAGTGAATGCAAAT	0.28	3.96	0.498	0.633	-0.176	0.465	0.601	0.353	0.0247	0.245	2.43	1.47	1.03	0.24	0.547	0.755	0.513	0.462	0.929	0.576
TCTTGTACATCAGCAGGTTAAGAAAGCTGGCCAA	0.22	0.475	-0.073	0.542	0.127	0.883	-0.203	1.47	2.81	2.33	1.51	0.722	-0.0534	0.403	-0.0357	0.478	-0.155	0.59	0.183	0.473
ACTAGCTGGCCAAGGGTCACTCAAGATTAGTCCG	2.23	2.82	0.129	2.53	-0.388	3.71	4.25	5.31	3.16	5.05	-0.256	1.86	-0.605	-0.878	1.67	2.92	-0.559	3.54	-0.213	3.34
CCTTACGGGTCACTGACAGGTTATAGGATTTGGA	4.95	4.33	0.341	3.36	-0.182	5.09	4.36	4.46	1.48	3.55	3.61	3.81	0.353	-0.0191	2.26	3.57	0.377	4.38	0.591	4.08
AATACAGGCTCACTAGGCCAGAGTAGGTACGAAT	-0.561	-0.71	-0.282	-0.839	-0.695	-0.441	0.692	0.176	0.027	-0.114	0.83	1.96	0.786	0.55	-0.108	-0.759	-0.466	-0.759	-0.709	-0.981
CGTCAAATTTCAAGGTAACGTAACAGAAAGCAGC	0.0505	-0.0464	0.101	0.163	-0.042	0.466	0.489	-0.149	0.0887	-0.0536	-0.147	0.739	1.23	0.951	0.422	0.33	-0.166	0.634	0.311	0.427
GCTAGCAGGCGATTTGGGTCACTCAATGACGGGC	0.0524	-0.217	-0.513	-0.281	-0.929	1.48	0.632	0.575	-0.192	0.427	1.67	2.53	-0.476	-0.307	-0.254	0.00388	-0.474	0.575	-0.848	0.752
ACTAGCAGGCCAAGGGCCACTCAAGATTAGTCCG	-0.56	-0.559	-0.856	-1	-1.27	0.699	2.13	3.13	1.28	2.51	0.244	0.822	-0.352	-1.82	-0.633	-0.879	-0.75	-0.678	-0.685	0.884
TCTTGTAGATCAACGGTTAAGAAAGCCGAAGCCT	0.513	0.28	-0.0283	0.131	-0.0358	1.14	0.464	2.61	3.23	3.03	1.73	0.568	0.699	0.541	0.0861	0.292	-0.149	0.701	0.15	0.235
GTACCAGGGTGAATAGGTCGTTGATGAGTAGGCG	0.645	0.813	-0.254	0.582	-0.461	2.09	1.15	1.61	0.0734	0.776	0.914	2.01	-0.169	-0.469	0.791	0.92	0.246	1.86	0.108	1.24
TCTCGGAGGACACGAAGGTAAGAGCTTTCCAGAG	0.0947	-0.361	-0.534	-0.695	-1.37	-0.0207	-0.0725	0.91	2.21	1.39	1.18	-0.283	-1.16	-1.1	-1.58	-0.316	-1.01	-0.153	-0.725	1.25
CCTAGCAGGCCAGGGTCCCTCAAGCATTTCGCTT	-0.373	-0.567	-0.782	-0.712	-1.31	-0.381	-0.884	-0.699	-1.41	-0.959	-0.423	-0.501	-1.5	-1.43	-0.522	-0.483	-0.449	-0.227	-0.786	-0.0655
TAGCTTAGGTCATGGGCCAGTATACCACGCGAAC	4.7	3.6	0.14	2.77	0.0949	4.23	2.88	3.21	0.853	2.08	1.43	2.29	0.945	-0.133	1.14	1.82	-0.151	2.69	0.342	4.1
ATCTCTAGTTAACAAGTTCAGTGAAAGAGAGGAC	0.682	1.12	0.782	0.883	1.22	0.724	0.29	0.54	0.48	0.596	0.0329	0.697	1.35	1.03	0.961	1.81	2.1	0.902	1.15	1.49
